Screens as filed in PubChem BioAssay.
The list is not random: actives were taken first. Their share in the collection is about 2.7%.
EWS-Fli block: blocks EWS/Fli oncoprotein-driven transcription; A673 NR0B1-luciferase reporter, viability-normalised; inhibition, % at 12.6 µM; 350,000 compounds, 0.67% hits;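 active = mean inhibition of at least 50% after viability correction, with every replicate also passing that limit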;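 also: firefly luciferase signal divided by Alamar Blue viability fluorescence both relative to DMSO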
CFTR F508del cor: correctors of CFTR F508del function in bronchial epithelial cells | 350,000 compounds, 0.36% hits | CFBE cells, YFP halide quenching; stimulated with forskolin plus potentiator P3; % fluorescence drop versus neutral controls | activity (quench increase), % at 7.58 µM | AID 720511;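 active = mean added fluorescence quench of at least 8% versus neutral control, with both replicates also reaching 8%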;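 also: cells transiently co-express mutant CFTR-F508del with the halide-sensitive YFP; corrector assay measuring rescue of mutant channel to the surface after 24 h compound exposure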
PGC1a acetyl inh: lowers PGC1a acetylation signal in U2OS cells; AID 651687; 350,000 compounds, 0.17% hits; AlphaScreen anti-acetyl-lysine; with virally co-expressed GCN5 acetyltransferase; inhibition, % at 15.6 µM;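 active = every replicate shows inhibition of at least 40%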
GSIS activator: primary screen for activators of insulin secretion dependent on glucose, INS-1E cells, GLuc reporter luminescence; INS-1E GLuc reporter insulin secretion, 2-3 h; activation, % at 16.6 µM; 370,000 compounds, 0.61% hits; AID 743287;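 active = lowest replicate activation of at least 40%, so every replicate reaches that level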
HIV Env fusion: HIV envelope-mediated fusion inhibition; HeLa-JRFL Env/CEM21 cell fusion, luciferase; inhibition, % at 12.3 µM; 360,000 compounds, 1.1% hits; AID 651610;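 active = mean replicate inhibition score of at least 50 and every replicate individually at or above 50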
PAX8 reporter: lowers PAX8-driven luciferase in RMG-I cells. 360,000 compounds, 1.2% hits. RMG-I TPO-luciferase reporter, SteadyGlo, 24 h. AID 652154. inhibition, % at 12.6 µM;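 active = mean replicate inhibition at least 60% with every replicate also reaching 60%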;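 also: luciferase light reporting Pax8 driven TPO promoter activity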
Of the large screens only hits and unclear results are named; the others gave an inactive call.

CC(C)CC(=O)Nc1ncc([N+](=O)[O-])s1	none (no result: GSIS activator)
COc1ccc(C(=O)OCC(=O)NC2CCCC2)cc1OC	none
C[C@H](CO)N1C[C@H](C)[C@@H](CN(C)Cc2ccc(-c3ccccc3)cc2)Oc2cc(C#C[C@@H](C)O)ccc2S1(=O)=O	PAX8 reporter 74.0 (no result: HIV Env fusion)
C/C(=C/c1ccccc1)C(=O)N1CCC(C)CC1	none
O=C(COC(=O)c1cc(S(=O)(=O)N2CCOCC2)ccc1O)NCc1ccc2c(c1)OCO2	HIV Env fusion 82 (no result: PGC1a acetyl inh)
Cn1cccc1C(=O)OCC(=O)NCCc1ccc(S(N)(=O)=O)cc1	HIV Env fusion 72
CC(C)NC(=O)N(C)C[C@H]1Oc2ncc(C#Cc3ccc(F)cc3)cc2C(=O)N([C@H](C)CO)C[C@@H]1C	none (no result: PAX8 reporter)
C/C(=N\NC(=O)c1c([N+](=O)[O-])c(C)nn1C)c1ccc(NC(=O)C2CCCC2)cc1	EWS-Fli block 52
CCOCC(=O)Nc1nc2ccc(OCC)cc2s1	none (no result: EWS-Fli block, CFTR F508del cor)
CCOc1ccccc1CN1[C@@H](c2ccc(OC)cc2)CC(C(=O)OC)(C(=O)OC)[C@H]1c1ccccc1	HIV Env fusion 60.9 (no result: PGC1a acetyl inh)
Cn1nnnc1Sc1ncnc2scc(-c3cccs3)c12	none (no result: EWS-Fli block, CFTR F508del cor, GSIS activator, HIV Env fusion, PAX8 reporter)
COc1ccc(S(=O)(=O)N(C)C[C@@H]2OCCCC[C@H](C)Oc3ccc(NC(=O)C4CCCCC4)cc3C(=O)N([C@@H](C)CO)C[C@@H]2C)cc1	PAX8 reporter 65
NC(=O)[C@H]1[C@@H]2C(=O)O[C@@H](c3ccccc3)[C@@H](c3ccccc3)N2[C@@H](c2ccccc2OCCO)[C@]12C(=O)Nc1ccccc12	PAX8 reporter inconclusive (no result: GSIS activator)
CC(C)NC(=O)N(C)C[C@H]1OCCCC[C@@H](C)Oc2ccc(NC(=O)c3ccncc3)cc2C(=O)N([C@@H](C)CO)C[C@@H]1C	none
COc1cc(/C=C/C(=O)c2ccc3c(c2)OCO3)cc(OC)c1OC	none (no result: EWS-Fli block, CFTR F508del cor, PGC1a acetyl inh, HIV Env fusion, PAX8 reporter)
O=C(Nc1cccc(C(F)(F)F)c1)c1csc([C@@H]2O[C@H](CO)[C@@H](O)[C@H]2O)n1	GSIS activator 80.4
COC(=O)[C@@]1(Cc2ccccc2)N=C(c2ccc(OCCCO)cc2)O[C@H]1c1ccccc1CN=[N+]=[N-]	PAX8 reporter 96 (no result: PGC1a acetyl inh, GSIS activator)
Cc1cc(Cl)ccc1OCCCC(=O)Nc1cc(S(=O)(=O)N2CCOCC2)ccc1N1CCOCC1	HIV Env fusion 114
CCc1nc(N)nc(N)c1-c1ccc(Cl)c([N+](=O)[O-])c1	CFTR F508del cor 9.1 (no result: PGC1a acetyl inh)
C=C(C)c1cccc(C(C)(C)NC(=O)Nc2ccc(Cl)cn2)c1	HIV Env fusion 65.3 (no result: EWS-Fli block, CFTR F508del cor, PGC1a acetyl inh)
CCn1c(SCC(=O)N2CCN(c3ccccc3)CC2)nnc1-c1cc2cc(Cl)ccc2o1	HIV Env fusion 68 (no result: EWS-Fli block, CFTR F508del cor, GSIS activator, PAX8 reporter)
C[C@@H]1CCCCO[C@@H](CN(C)C(=O)c2ccncc2)[C@@H](C)CN([C@H](C)CO)C(=O)c2cc(NC(=O)CCCCCC(=O)Nc3ccccc3N)ccc2O1	PGC1a acetyl inh 99.2
COc1cc(C2c3cc4c(cc3OC(N3CCCCC3)C2C)OCO4)cc(OC)c1O (stereo not given)	none
COc1cc(/C=N/NC(N)=S)ccc1OCc1ccc(C)cc1	PAX8 reporter 75.2 (no result: CFTR F508del cor, PGC1a acetyl inh)
O=C(C[C@H]1C[C@H]2c3cc(NC(=O)c4cccnc4)ccc3O[C@H]2[C@@H](CO)O1)NCCN1CCCCC1	none
O=C(Nc1ccccc1F)N1C[C@@H]2[C@H](c3ccccc31)[C@H](CO)N2C(=O)c1ccc(F)cc1	none (no result: HIV Env fusion)
CN1CCN(C(=O)C[C@H]2C=C[C@H](NC(=O)Cc3ccccn3)[C@@H](CO)O2)CC1	none
C/C(=N\NC(=O)c1c([N+](=O)[O-])c(C)nn1C)c1ccc(NC(=O)c2ccc(C)o2)cc1	none (no result: PGC1a acetyl inh)
CC(C)[C@@H]1CC=CC[C@H](C)Oc2ccccc2C(=O)N(C)[C@@H](Cc2ccccc2)C(=O)N1 (mixture of isomers)	none (no result: EWS-Fli block, CFTR F508del cor, PGC1a acetyl inh, HIV Env fusion, PAX8 reporter)
COc1ccc(NC(=O)C2Cc3c(-c4cccc(NC(C)=O)c4)ccnc3O2)cc1 (stereo not given)	EWS-Fli block 52 (no result: PGC1a acetyl inh)
Cc1cccc(-c2nc(CSCC(=O)N3CCN(c4ccccn4)CC3)c(C)o2)c1	HIV Env fusion 89 (no result: EWS-Fli block, CFTR F508del cor, GSIS activator)
Cc1ccc2nc(-c3ccc(SCC(=O)Nc4nnc(C)s4)nc3)[nH]c2c1	GSIS activator 459 (no result: EWS-Fli block, CFTR F508del cor, PGC1a acetyl inh, HIV Env fusion, PAX8 reporter)
CC(C)CN(C[C@H]1N[C@@H](CO)[C@@H]1c1ccc(-c2cncnc2)cc1)C(=O)C1CC1	none (no result: EWS-Fli block, CFTR F508del cor, PGC1a acetyl inh, HIV Env fusion, PAX8 reporter)
CS(=O)(=O)Nc1cccc(NC(=O)C2Cc3c(-c4cccc(F)c4)ccnc3O2)c1 (stereo not given)	EWS-Fli block 64 (no result: PGC1a acetyl inh)
CCOc1cc(C(=O)NCc2ccccc2)ccc1OCC(=O)N1CCOCC1	none
Cc1ccc(-c2ccc([C@H]3[C@H](CO)N4CCCCN(S(=O)(=O)c5cccc(C)c5)C[C@@H]34)cc2)cc1	PAX8 reporter 87.2 (no result: GSIS activator, HIV Env fusion)
